Reference: PubChem BioAssay (NCATS)
Records with an inconclusive call do not appear. Entries that show only a call come without a potency. Calls of active or inactive are those of the source. Calls follow the shape of the dose curve; as a rule, active = well fitted inhibition curve with a large enough effect; inconclusive = small, poorly fitted or top-dose-only effect; inactive = flat fitted curve, though single readings scatter.

test: qHTS for differential inhibitors of proliferation of Plasmodium falciparum line Dd2 (AID 1882); conditions: Potency: Plasmodium falciparum Dd2 proliferation inhibition; series mostly up to 28.7 µM; also: nearly all actives have a fitted effect of over 65% in size
From the text: NIH Molecular Libraries Probe Production Network [MLPCN]
NIH National Institute of Allergy and Infectious Diseases [NIAID]
NIH Chemical Genomics Center [NCGC]
Assay Provider: Xinzhuan Su, NIAID
Plasmodium falciparum is a virulent malarial parasite that kills 1-2 million people worldwide each year. Transmitted by mosquitoes, the sporozoite form of the parasite enters the blood stream to infect hepatocytes, where they become merozoites that infect red blood cells (erythrocytes). Within erythrocytes, merozoites begin a […] cycle of growth and division, after which the parasite is released to infect new red blood cells. Gametocytes, which form within erythrocytes as well, circulate in the bloodstream and are ingested by the mosquito, thereby completing the life cycle. To profile malarial isolates for differential chemical responses and to identify inhibitors of malarial growth, an assay that measures P. falciparum growth and replication within erythrocytes was employed. This assay uses a DNA binding fluorescent dye (SYBR Green) to detect parasite DNA following cell lysis. Because mature erythrocytes lack DNA, only Plasmodium-derived DNA is detected. The P. falciparum line Dd2, derived from a malarial isolate from […], was used.
NCGC Assay Protocol Summary:
The SYBR Green viability assay was adapted from a method described previously (Plouffe et al., 2008). For screening 3 ul culture medium was dispensed into 1536 well black clear bottom plates (Aurora Biotechnologies) using a Multidrop Combi (Thermo Fisher Scientific Inc.), 23 nL compounds in DMSO were added by a pin tool (Kalypsys), and 5 ul of erythrocytes infected with P. falciparum line Dd2 (0.3% parasitemia, 2.5% hematocrit final concentration) were added. The plates were incubated at 37 C in a humidified incubator in 5% CO2 for 72 h, and 2 ul lysis buffer (20 mM Tris HCl, 10 mM EDTA, […]% saponin, 1.6% triton X, 10X SYBR Green I supplied as 10,000X […] by Invitrogen) was added to each well. The plates were mixed for 25 sec with gentle shaking and incubated overnight at room temperature in the dark. The following morning, fluorescence intensity at 485(14) nm excitation and 535(25) nm emission wavelengths was measured on an EnVision (Perkin Elmer) plate reader. Plate reads were normalized relative to the control inhibitor (0.29 uM artemisinin) and vehicle (DMSO) wells present on each plate and then corrected by an algorithm using vehicle-only control plates at the beginning and end of the compound plate stack.
Plouffe D, Brinker A, McNamara C, Henson K, Kato N, Kuhen K, Nagle A, Adrian F, Matzen JT, Anderson P, Nam TG, Gray NS, Chatterjee A, Janes J, Yan SF, Trager R, Caldwell JS, Schultz PG, Zhou Y, Winzeler EA. […] Proc Natl Acad Sci U S A. 2008, 105(26), pp 9059-64.
Potency is read from the fitted curve at half-maximal effect.

SMILES | Potency
Nc1nc2c(ncn2COC(CO)CO)c(=O)[nH]1 | inactive
C[C@](N)(Cc1ccc(O)c(O)c1)C(=O)O | inactive
CC(C)C(=O)Nc1ccc([N+](=O)[O-])c(C(F)(F)F)c1 | inactive
NC(=O)NO | inactive
CN1CCN2c3ccccc3Cc3ccccc3C2C1 (stereo not given) | 7.08 µM (active)
Nc1ccn([C@H]2CC[C@@H](CO)O2)c(=O)n1 | inactive
Fc1ccc([C@@H]2CCNC[C@H]2COc2ccc3c(c2)OCO3)cc1 | 11.2 µM (active)
O=C1N(c2ccccc2)c2ccccc2C1(Cc1ccncc1)Cc1ccncc1 | inactive
CN(Cc1cnc2nc(N)nc(N)c2n1)c1ccc(C(=O)N[C@@H](CCC(=O)O)C(=O)O)cc1 | 0.0794 µM (active)
OCCN(CCO)c1nc(N2CCCCC2)c2nc(N(CCO)CCO)nc(N3CCCCC3)c2n1 | 6.31 µM (active)
CC(C)NCC(O)c1ccc(O)c(O)c1 (stereo not given) | inactive
CN1CCN(CCCN2c3ccccc3Sc3ccc(Cl)cc32)CC1 | 11.2 µM (active)
NCCc1cnc[nH]1 | inactive
CC[N+](CC)(CC)CCOc1cccc(OCC[N+](CC)(CC)CC)c1OCC[N+](CC)(CC)CC | inactive
NCCS(=O)(=O)O | inactive
CNCCCC12CCC(c3ccccc31)c1ccccc12 | 11.2 µM (active)
Clc1ccc(C(c2ccccc2Cl)C(Cl)Cl)cc1 (stereo not given) | inactive
COC(=O)Nc1nc2ccc(C(=O)c3cccs3)cc2[nH]1 | inactive
COc1ccc2c(c1)c(CC(=O)O)c(C)n2C(=O)c1ccc(Cl)cc1 | inactive
O=c1c(-c2ccc(O)cc2)coc2cc(O)cc(O)c12 | inactive

SMILES | Potency
CCCCc1oc2ccccc2c1C(=O)c1cc(I)c(OCCN(CC)CC)c(I)c1 | 6.31 µM (active)
CCOC(=O)C(C)(C)Oc1ccc(Cl)cc1 | inactive
Cc1cnc(C(=O)NCCc2ccc(S(=O)(=O)NC(=O)NC3CCCCC3)cc2)cn1 | inactive
Cc1cc(C(C)(C)C)c(O)c(C)c1CC1=NCCN1 | inactive
O=C(Nc1ccc([N+](=O)[O-])cc1Cl)c1cc(Cl)ccc1O | 1.41 µM (active)
NC(=O)OCC(COC(N)=O)c1ccccc1 | inactive
NCCCCCC(=O)O | inactive
COc1nc(C)nc(Cl)c1NC1=NCCN1 | inactive
Clc1ccc2c(c1)C(N1CCNCC1)=Nc1ccccc1O2 | 11.2 µM (active)
CN1CCC(=C2c3ccccc3C=Cc3ccccc32)CC1 | 5.01 µM (active)
CS(=O)(=O)Nc1ccc([N+](=O)[O-])cc1Oc1ccccc1 | inactive
COc1cc2nc(N3CCN(C(=O)c4ccco4)CC3)nc(N)c2cc1OC | 7.94 µM (active)
Nc1nnc(-c2cccc(Cl)c2Cl)c(N)n1 | inactive
Cn1cnc2c1c(=O)[nH]c(=O)n2C | inactive
Clc1ccccc1C(c1ccccc1)(c1ccccc1)n1ccnc1 | 1.78 µM (active)
CCCNCC(O)COc1ccccc1C(=O)CCc1ccccc1 (stereo not given) | 1 µM (active)
COc1ccccc1OCC(O)CN1CCN(CC(=O)Nc2c(C)cccc2C)CC1 (stereo not given) | inactive
CC(C)(Oc1ccc(C2CC2(Cl)Cl)cc1)C(=O)O (stereo not given) | inactive
NS(=O)(=O)c1cc2c(cc1Cl)NCNS2(=O)=O | inactive
CCc1cccc2c3c([nH]c12)C(CC)(CC(=O)O)OCC3 (stereo not given) | inactive
